For 9 molecules, growth results are on record in PubChem BioAssay (NCI).

Common to all, as to assay: NCI-60 one-dose screen, 48 h (100 = growth as untreated, 0 = no growth, -100 = all killed)
Conditions in all cases: 10 µM unless noted

The subject of assay [1] is EKVX NSCLC.
Assay [2] concerns SN12C renal.
Assay [3] deals with UO-31 renal.
Assay [4] relates to TK-10 renal.
For assay [5], the system named is ACHN renal.
In assay [6] the test system is CAKI-1 renal.
Assay [7] has as its system A498 renal.
In assay [8] the test system is CCRF-CEM leukemia.
For assay [9], the system named is MOLT-4 leukemia.
In assay [10] the test system is RPMI-8226 leukemia.
Assay [11] concerns OVCAR-8 ovarian.
Assay [12] deals with OVCAR-5 ovarian.
Assay [13] has as its system OVCAR-4 ovarian.
The test system of assay [14] is SK-OV-3 ovarian.
For assay [15], the system named is IGROV1 ovarian.
For assay [16], the system named is OVCAR-3 ovarian.
The subject of assay [17] is HS 578T breast.
The subject of assay [18] is NCI/ADR-RES ovarian.
Assay [19] concerns SR leukemia.

About 83,000 compounds went through this panel and 20% of them were active in at least one assay; those are over-represented in the sample as a whole.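 Values shown are percent growth following 48 h exposure of cells in 96-well plates to a single concentration of compound; below 10 was considered active.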 Values without a mark were called inactive. Activity calls are given as the source filed them.

`CCCCCCCOc1c(OC)cc(C2CC(=O)Nc3c2c(C)nn3-c2nc3ccccc3[nH]2)cc1OC` (centres undefined): the growth in assay [1] is -26.5% (active); in [2], 9.34% (active); in assay [3], -69.7% (active); in assay [4], 11%; in assay [5], 1.49% (active); in assay [6] it was -41% (active). Further, the growth in assay [7] is -28.6% (active); in assay [8] it was 24.5%; in assay [9], 15.2%; in assay [10], 8.24% (active); in assay [11] it was -19.4% (active); in assay [12], 9.97% (active). For the same molecule, the growth was -11.8% (active) in [13]; -51.3% (active) in assay [14]; 2.58% (active) in [15]; -67.1% (active) in assay [16]; -19.8% (active) in [17]; 13.7% in assay [18].
As for `COc1cc(C2CC(c3ccc(Nc4ccnc5cc(Cl)ccc45)cc3)=NN2C=O)cc(OC)c1OC` (centres undefined), the growth is 76.7% in assay [1]; 86.7% in assay [2]; 61.9% in assay [3]; 92.8% in assay [4]; 87.5% in assay [5]; 86.7% in assay [6]. Besides, the growth was 93.2% in [7]; 58% in assay [8]; 43.1% in assay [9]; 21.3% in assay [10]; 74% in [11]; 86.3% in assay [13]. Besides, the growth is 86.8% in [14]; 106% in assay [15]; 2.55% (active) in [16]; 26.2% in assay [17]; 73.4% in assay [18].
For the molecule `Cc1ccc(S(=O)(=O)N/N=C\c2cc(Cl)ccc2O)cc1`, the growth was 113% in assay [1]; 101% in assay [2]; 83.7% in assay [3]; 88.4% in assay [4]; 75.4% in assay [5]; 73.9% in assay [6]. Also, the growth in assay [7] was 86.7%; in assay [8], 74%; in assay [9], 98.1%; in assay [10] it was 82.3%; in assay [11], 91.2%; in assay [12], 82%. The growth in assay [14] was 63.3%; in assay [15], 51%; in [17], 91.3%; in assay [18], 71%.
Consider `N=C1CCC(=N)c2c1c(O)c1ccccc1c2O`, for which the growth was 82.1% in [1]; 105% in assay [2]; 101% in assay [3]; 127% in assay [4]; 87% in assay [5]; 56% in assay [6]. Moreover, the growth was 100% in [7]; 98.4% in assay [8]; 81.1% in [9]; 80.2% in assay [10]; 109% in [11]; 95.2% in assay [13]. Also, the growth in [14] is 84.7%; in assay [15], 80.1%; in assay [16], 73.1%; in assay [17], 82.8%; in assay [18], 119%.
Turning to `Nc1n[nH]c2cc(F)c([C@@H]3Nc4c(F)cc5[nH]ncc5c4[C@H]4C5CCC(C5)[C@@H]34)cc12` (some centres undefined), the growth was 63.2% in assay [1]; 17.3% in assay [2]; 76.3% in [4]; 24.4% in [5]; 6.94% (active) in assay [6]; -38.9% (active) in [7]. The growth is 17.8% in assay [8]; 14.8% in assay [9]; 5.57% (active) in assay [10]; 29.2% in assay [11]; 35.1% in assay [12]; 44.2% in assay [13]. The growth in assay [14] is 34%; in [15], 17.2%; in assay [16], 8.71% (active); in assay [17], 26.8%; in assay [18], 11.8%.
Take `NC(=O)c1ccc[n+](Cc2ccc(Cl)cc2Cl)c1`: the growth was 107% in assay [1]; 101% in assay [2]; 99.8% in assay [3]; 88.4% in assay [4]; 109% in [5]; 107% in [6]. Besides, the growth in assay [7] is 99.8%; in assay [8] it was 97.4%; in assay [19], 7.84% (active); in assay [10], 93%; in [11], 99.5%; in assay [12] it was 96.9%. Besides, the growth is 109% in assay [13]; 97.2% in [14]; 105% in assay [15]; 109% in assay [16]; 99.4% in [17]; 111% in [18].
With `CC1O[C@@H](OC2[C@H](OC(=O)/C=C/c3ccc(O)c(O)c3)C(COC3O[C@H](C)C(O)C(O)[C@@H]3O)O[C@@H](OCCc3ccc(O)c(O)c3)[C@H]2O)[C@@H](O)C(O)[C@H]1O` (some centres undefined), the growth is 91.2% in assay [1]; 106% in [2]; 89.9% in assay [3]; 100% in assay [4]; 103% in [5]; 97.3% in assay [6]. Besides, the growth in assay [7] is 107%; in assay [9], 99.1%; in assay [19], 105%; in assay [11] it was 106%; in [12] it was 105%; in assay [13] it was 104%. The growth in [14] was 90.3%; in assay [15], 102%; in assay [16], 108%; in assay [17], 108%; in assay [18], 116%.
As to `COc1cc(N=Nc2cc(Cc3ccc(N(C)C)cc3)c(N)cc2N(C)C)c2ncccc2c1`, the growth was 8.8% (active) in [1]; 31.2% in assay [2]; -12.6% (active) in [3]; 32.3% in assay [4]; -58.5% (active) in assay [5]; 13.5% in [6]. In addition, the growth in assay [7] is -8.31% (active); in [9], -13.2% (active); in assay [19], -13.5% (active); in assay [10], -53.4% (active); in assay [11], -37% (active); in [12], 42.8%. Moreover, the growth in [13] was -48.9% (active); in assay [14], -0.131% (active); in assay [15], 7.41% (active); in assay [16], -28.7% (active); in assay [17], 18.3%; in assay [18], -17.8% (active).
Turning to `COc1ccc(NC(=O)CSc2nc(C)c(C(C)=O)n2-c2ccc([N+](=O)[O-])cc2)cc1`, the growth is 88.1% in assay [1]; 94.7% in assay [2]; 96.9% in [4]; 95.6% in assay [5]; 99.6% in assay [6]; 58.1% in [7]. Further, the growth in assay [8] is 111%; in assay [9], 92.2%; in [10], 102%; in assay [11], 96.4%; in assay [12] it was 89.8%; in assay [13], 102%. Also, the growth in assay [15] was 95.8%; in [16] it was 119%; in assay [17] it was 94.9%; in assay [18] it was 86%.
